Data reported in PubChem BioAssay AID743093 (The Scripps Research Institute Molecular Screening Center, 2013).
About 100 (0.067%) of roughly 150,000 compounds were called active. Many of the other results were omitted from the sample, so actives are more common in it than they were. Unmarked numbers belong to inactive results.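 How the source made its calls: active means inhibition above the mean plus 3 SD of compounds within the control limits, set per campaign (cut at about 38% in these data); inactive means the rest.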

assay: late stage P. falciparum gametocyte viability inhibitors, primary screen, ATP luminescence, HTS (AID 743093);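 further: 0% = DMSO wells and 100% = medium only without gametocytes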; conditions: P. falciparum stage V gametocytes, 24 h, at 10.9 µM, active compounds read high

SMILES | inhibition
OC(CNC1CCCC1)COc1ccc(F)cc1 (stereo unspecified) | -4.99%
CN(Cc1ccccc1)C(=O)c1ccc(COc2ccccc2)cc1 | -8.25%
CCc1nc(N2CCN(C(C)=O)CC2)c2c3c(sc2n1)CCCC3 | -2.91%
CC(C)c1cc(CN2CCOCC2)cc(C(C)C)c1O | -5.85%
CCCNC(=O)CSc1nc(Cc2ccccc2)nc2ccccc12 | -0.29%
COc1ccc(NC(=O)CS(=O)(=O)c2ccccc2)cc1 | 34.6%
CSc1ccc(S(=O)(=O)N2CCC(C(=O)NCCc3ccccc3)CC2)cc1 | -3.09%
Cc1cc(C)n(-c2ccc(Cl)c(C(=O)O)n2)n1 | 8.49%
O=c1[nH]cnc(O)c1C(c1ccc(F)cc1)c1c(O)nc[nH]c1=O | 0.56%
COc1ccccc1OCCCCCCN1CCN(C)CC1 | 14.7%
Cn1c(Nc2cccc(Cl)c2)nc2ccccc21 | -9.18%
CCc1cc(CNC(=O)CC2C(=O)NCCN2Cc2ccccc2C(F)(F)F)on1 (stereo unspecified) | -0.11%
Cc1cc(C)cc(NC(=O)NC2CCN(CC(=O)Nc3cccc(Cl)c3C)CC2)c1 | -10.3%
Cc1cc(-c2n[nH]c(=S)n2/N=C/c2ccco2)n[nH]1 | 9.38%
O=C1C=C(c2cccc(Cl)c2O)C[C@@H](c2ccc(F)cc2)C1 | -16.5%
CC(C)NC(=O)/C(C#N)=C\c1ccc(N(C)C)c(Br)c1 | 7.74%
COc1ccccc1C(=O)Nc1ccc(Nc2ccccc2)cc1 | -11.9%
COc1ccc2ccn(C)c2c1 | 3.29%
COc1cc(NC(=O)c2ccc(-c3csc(C)n3)cc2)c(OC)cc1Cl | -9.66%
COc1ccc(C(C)NC(=O)C2CCCC2)cc1 (stereo unspecified) | 7.38%
Cc1cc(C)n(-c2nc(O)cc(=O)[nH]2)n1 | 9.58%

SMILES | inhibition
CCOC(=O)c1c(C)[nH]c(=S)c(C#N)c1-c1ccccc1 | -28.7%
N#CCSc1nc(-c2ccccc2)nc2ccc(F)cc12 | -8.79%
O=C(c1ccco1)N1CCN(CCOc2ccccc2)CC1 | -1.67%
CCC(=O)Nc1ccc(C(=O)NNC(=O)c2ccc(Cl)cc2)cc1 | 1.21%
N=c1n(CCc2ccccc2)c2ccccc2n1Cc1ccccc1F | 59.9% (active)
Cc1nc([N+](=O)[O-])cn1CC(=O)Nc1ccc(Cl)cc1 | 2.38%
CC(C)Cc1nnc(NC(=O)CCc2ccccc2)s1 | -5.6%
O=C(N[C@@H]1C/C=C\C[C@@H](CC(=O)N(CCO)Cc2ccccc2)C(=O)N[C@H](Cc2ccccc2)COC1=O)OCC1c2ccccc2-c2ccccc21 | -0.76%
CC(=O)NS(=O)(=O)c1ccc(N/C(N)=N/c2nc(C)cc(C)n2)cc1 | 11.7%
O=Cc1c(NCCCN2CCCC2=O)c2ccccc2[nH]c1=O | -5.27%
COc1ccc(N(CC(=O)NCCSCc2cccc(Cl)c2)S(C)(=O)=O)cc1 | 1.88%
COc1ccccc1-n1cn[nH]c1=S | 2.72%
C=CC[C@@H](CC(=O)N[C@@H](CO)Cc1ccccc1)C(=O)NCCOC(=O)[C@@H](CC=C)CC(=O)OC(C)(C)C | -18.1%
CC(=O)C(C)n1cnc2scc(-c3ccc(C)cc3)c2c1=O (stereo unspecified) | 13.9%
COC(=O)C1(C)NC(c2ccc(F)cc2)C2C(=O)N(c3ccccc3)C(=O)C21 (stereo unspecified) | -19.3%
COc1cc(NC(=O)c2ccc(CNc3c(N4CCCC4)c(=O)c3=O)cc2)cc(OC)c1OC | -11.3%
O=C(CN1CCCCCC1)Nc1c(Cl)cc(Cl)cc1Cl | -23.1%
Cc1cccc(NC(=O)CCN2CC(C)CC(C)C2)c1 (stereo unspecified) | -2.59%
CCCNC(=S)N1CCC(NC(=O)c2ccc(OC)cc2)CC1 | -3.26%
O=[N+]([O-])c1ccc(NC(=S)N2CCN(c3ccccn3)CC2)cc1 | 3.29%
O=C1C(=O)N(CCCO)C(c2ccccc2)/C1=C(\O)c1ccc(Br)cc1 (stereo unspecified) | 2.05%

SMILES | inhibition
O=C(c1ccco1)N1CCN(c2cccc(Cl)c2)CC1 | 4.74%
COc1ccc(CNC(=O)C2CCCC2)cc1 | -3.19%
COc1cc2c(cc1OC)C(C(=O)Nc1cc(C)c(OC)c(C)c1)CC(=O)N2 (stereo unspecified) | 5.54%
CC(=O)Cn1cnc2c(cnn2-c2ccccc2)c1=O | 2.17%
Cc1ccc(S(=O)(=O)Nc2nc(C)cc(-n3nc(C)cc3C)n2)cc1 | 10.5%
O=C(c1ccco1)N1CCN(C(=O)C2c3ccccc3Oc3ccccc32)CC1 | 42.8% (active)
COc1ccc(CCNC(=O)Cc2ccc(C)cc2)cc1OC | -9.83%
CN(C)CCCNC(=S)N1CCC(c2nc3ccccc3[nH]2)CC1 | -17.4%
CCN(CC)S(=O)(=O)c1ccc(NC(=O)c2cnc(C)cn2)cc1 | -1.77%
Cc1ccc(C(=O)NNC2=Nc3cc([N+](=O)[O-])ccc3OC2)cc1 | 5.16%
Cc1cc2nc3n(c2cc1C)CC1CC(C(=O)NCCC(C)C)N(C)C31 (stereo unspecified) | 6.88%
CCOC(=O)c1cnc(COc2ccccc2Cl)[nH]c1=O | -10.2%
CC(=O)N1CCC(N(C(=O)Nc2ccc(Cl)cc2)C(C)C)CC1 | -9.52%
COc1ccccc1-c1oc2ccccc2c1C#CCCCCO | 7.1%
Nc1cc(N)nc(SCc2cccc(F)c2)n1 | -27.3%
CCN(CC)CCCNC(=S)N(CCO)Cc1cc2cc3c(cc2[nH]c1=O)OCO3 | 4.58%
O=C(CC(c1ccccc1)c1cc(Cl)ccc1O)NCCN1CCOCC1 (stereo unspecified) | -8.49%
CC1=CC(C)(C)NC(=S)N1NC(=O)c1ccccc1Cl | -21.8%
CCc1nnc(NS(=O)(=O)c2ccc(NC(=O)c3cccc(OC(F)(F)C(F)F)c3)cc2)s1 | -3.99%
